An excerpt weighted towards active compounds, which were near 3.7% of everything screened.
miR-21 reporter: qHTS Assay for Modulators of miRNAs and/orActivators of miR-21. HeLa miR-21 FLuc reporter, luciferase, 48 h. Potency, µM (doses to about 38.3 µM), for inactives: at the highest dose activity change, positive = activation, usual class: activators. 340,000 tested, under 10 active;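 further: % of control where 0% means no effect; miR-21 action dims this reporter so a rising signal means less miR-21 action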
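HeLa cells stably expressing CMV-driven firefly luciferase with a downstream miR-21 binding sequence, endogenously expressing miR-21, were treated with titrations (up to about 40uM final) for 48 hours at 37 degree Celsius. Luciferase luminescence was read after lysis.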
ClpP mod: qHTS Assay for Activators of ClpP | actives 1.9% (n = 340,000) | ATP-dependent Clp protease proteolytic subunit (Bacillus subtilis (strain 168)), P80244 | purified B. subtilis ClpP, FRET peptide cleavage, 20 min | Potency, µM (titrated, usually from 57.5 µM), for the others: at the highest dose activity change, negative = active; active means well fitted falling curve with a large enough effect; inconclusive means small, poorly fitted or top-dose-only effect; inactive means no such curve, though single readings can be large or run the other way; further: potency means the concentration at half of the fitted maximal effect; the source files actives as falling curves though it sought activators and does not explain the sign; nearly all actives have a fitted effect of over 65% in size
Target sequence (P80244 whole entry, looked up): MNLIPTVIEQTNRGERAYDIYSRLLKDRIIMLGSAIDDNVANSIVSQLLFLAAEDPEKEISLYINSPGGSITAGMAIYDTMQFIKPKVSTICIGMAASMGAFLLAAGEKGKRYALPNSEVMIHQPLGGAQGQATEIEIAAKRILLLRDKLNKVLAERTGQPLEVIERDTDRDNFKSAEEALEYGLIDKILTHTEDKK
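Purified B. subtilis ClpP, 10 microg/mL final in Tris/HCl pH8 with KCl, BSA, glycerol and Tween-20, cleaved an Abz/nitrotyrosine-quenched decapeptide. Fluorescence (ex 320, em 430) was read at 0 and 20 min at room temperature. Delta was normalized to 5.8 microM ADEP and DMSO/no-enzyme controls.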
Nrf2 ARE act: qHTS of Nrf2 Activators; AREc32 ARE-luciferase reporter (MCF7-derived line), luminescence, 24 h; Potency, µM (highest dose often 46.1 µM), for the others: at the highest dose activation, usual class: activators; actives 0.31% (n = 410,000); further: potency means the concentration at half of the fitted maximal effect; % of control where 0% means no effect; nearly all actives have a fitted effect of over 65% in size
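For detection, Steady-Glo was added and plates sat 30 min at RT; before that, AREc32_Fluc cells grown overnight in OPTI-MEM/5% FBS had been treated with 23 nL compound for 24 hr at 37 deg C.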
TCR activator: Activators of T cell receptors: qHTS campaign; primary human leukocytes, anti-CD3, IL-2 HTRF, 48 h; Potency, µM (top dose mostly 9.22 µM), without a hit: top-dose activation of IL-2 secretion, usual class: activators; 330,000 tested, under 10 active; AID 504894, 2011; further: % of control where 0% means no effect
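48 hr co-incubation of compounds, a-CD3 beads and primary human leukocytes; IL-2 quantified homogeneously by HTRF with anti-IL-2 K and d2 conjugates.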
Nrf2 block: Nrf2 qHTS screen for inhibitors; A549 ARE-Fluc reporter, luciferase luminescence, 18-24 h; Potency, µM (top dose mostly 46 µM), for the others: at the highest dose activity change, negative = inhibition, hits mostly inhibitors; actives 2.1% (n = 360,000); AID 504444, 2011; further: potency means the concentration at half of the fitted maximal effect; on the % scale 0 is the no-effect control and ±100 the full control effect; nearly all actives have a fitted effect of over 60% in size
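In this cell-based qHTS, ARE-driven firefly luciferase in A549 cells reports Nrf2 activity; the luminescent signal after BugLite lysis is the measured value, with a prior CellTiter-Fluor read for cell health.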
A549 viability: Nrf2 qHTS screen for inhibitors: counterscreen for cytotoxicity; A549 ARE-Fluc cells, CellTiter-Fluor viability, 18-24 h; Potency, µM (doses to about 46 µM), for inactives: at the top dose activity change, negative = cytotoxicity, usual class: inhibitors; actives 0.16% (n = 390,000); further: potency means the concentration at half of the fitted maximal effect; on the % scale 0 is the no-effect control and ±100 the full control effect
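A549 ARE_Fluc cells in 5% FBS OPTI-MEM were exposed to compounds in concentration-response for 18-24 h at 37 deg C. Viability was read by CellTiter-Fluor fluorescence (Ex 405/Em 525) after 30 min, before the luciferase read.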
The depositor's hits bear a star; [ ] = dose if it differs, or a comment. Unless noted, the call rests on the fitted dose curve; in most records, active means well fitted curve in the direction sought with a large enough effect; inconclusive means small, poorly fitted or top-dose-only effect, or another doubt; inactive means no such curve, though single readings can be large; an effect the other way counts as inactive or inconclusive.

For CCOCCCN(C)C1CCN(S(=O)(=O)c2csc(C(N)=O)c2)CC1 the results were miR-21 reporter 0%, ClpP mod -3%, Nrf2 ARE act 0%, TCR activator -2%, Nrf2 block 0% and A549 viability -2%.
Screening FC(F)(F)c1nc(-c2cccs2)ncc1-c1nnnn1-c1ccc(Cl)cc1 returned miR-21 reporter inconclusive, ClpP mod 35µM*, Nrf2 ARE act -2%, Nrf2 block 23µM* and A549 viability inconclusive.
`CCOC(=O)c1ccc(-c2ccc(CO)o2)cc1` gave miR-21 reporter -42%, ClpP mod 0.71µM*, Nrf2 ARE act 6%, TCR activator 7%, Nrf2 block inconclusive and A549 viability 0%.
`COc1ccccc1NC(=O)Cn1c(=O)n(Cc2ccccc2)c(=O)c2c1c1cc(C)ccc1n2C` gave miR-21 reporter 1%, ClpP mod 4%, Nrf2 ARE act -1%, Nrf2 block 16% and A549 viability -12%.
CC(C)(C)C(=O)NC(=S)NNC(=O)c1ccc(Cl)cc1Cl was read as miR-21 reporter 9%, Nrf2 ARE act 0%, TCR activator 1%, Nrf2 block 8.2µM* and A549 viability inconclusive.
CCN(CC)CCC(c1ccc2c(c1)OCO2)c1c(OC)cc(OC)c2c(C)cc(=O)oc12 (configuration not stated) was read as Nrf2 block 8% and A549 viability -26%.
`Cc1cccc(Cn2c(=O)n(Cc3ccccc3)c(=O)c3sc4ccccc4c32)c1` gave miR-21 reporter 5%, ClpP mod -17%, Nrf2 ARE act -1%, Nrf2 block 3% and A549 viability 1%.
CCc1ccc(S(=O)(=O)/N=C2\C=C(Nc3cccc(C(=O)O)c3)C(=O)c3ccccc32)cc1 was read as miR-21 reporter inconclusive, Nrf2 ARE act -3%, TCR activator -1%, Nrf2 block 21µM* and A549 viability inconclusive.
c1ccc(-c2c(-c3ccccc3)n(Cc3ccco3)c3ncnc(NCCCn4ccnc4)c23)cc1 was read as miR-21 reporter inconclusive, ClpP mod 25µM*, Nrf2 ARE act 3%, TCR activator -26%, Nrf2 block inconclusive and A549 viability inconclusive.
For Cc1ccc(NC(=O)CSc2nnc(-c3ccncc3)s2)cc1 the results were miR-21 reporter 0%, Nrf2 ARE act 1%, TCR activator -1%, Nrf2 block -12% and A549 viability 0%.
Screening O=C1c2ccccc2C(=O)N1c1cncc2ccccc12 returned Nrf2 block 21% and A549 viability 4%.
Screening CC(C)C(=O)Nc1ccc(NC(=S)NC(=O)c2ccccc2F)cc1 returned miR-21 reporter -11%, ClpP mod 32µM*, Nrf2 ARE act 1%, TCR activator 3%, Nrf2 block inconclusive and A549 viability 10%.
Screening O=S(=O)(c1ccc2ncccc2c1)N1CCN(c2nc(-c3cccs3)nc3ccccc23)CC1 returned ClpP mod 32µM*, Nrf2 block inconclusive and A549 viability -14%.
`N#Cc1c(-c2cccs2)cc(-c2ccccn2)nc1N` gave miR-21 reporter -12%, ClpP mod 13µM*, Nrf2 ARE act 7.9µM*, TCR activator 1% and A549 viability 1%.
CCCN1CCC(NC(=O)Cc2cccc(C)c2)CC1 was read as miR-21 reporter 8%, Nrf2 ARE act -1%, TCR activator -1%, Nrf2 block 0% and A549 viability 0%.
`Cc1c(C(=O)NCc2ccc3c(c2)OCCO3)sc(=O)n1Cc1cccc(C(F)(F)F)c1` gave ClpP mod -3% and Nrf2 ARE act 0%.
COc1ccc(-c2cc3ccccc3[nH]2)cc1 was read as miR-21 reporter -56%, Nrf2 ARE act 1%, TCR activator -4%, Nrf2 block inconclusive and A549 viability 1%.
`C=C1C(=O)C=C2CN(C(=O)c3ccccc3)[C@@](Cc3ccc(F)cc3)(C(=O)OC)[C@@H]12` gave miR-21 reporter 27%, ClpP mod 0%, Nrf2 ARE act -3%, TCR activator 2%, Nrf2 block 13µM* and A549 viability 10µM*.
Screening C=CCNC(=S)Nc1ccc(Cl)cc1F returned miR-21 reporter -6%, ClpP mod -2%, Nrf2 ARE act 6%, TCR activator 1%, Nrf2 block -26% and A549 viability -2%.
`Cc1ccc(C)n1-c1nccc(-c2cccs2)n1` gave miR-21 reporter -2%, ClpP mod 24%, Nrf2 ARE act inconclusive, TCR activator -4%, Nrf2 block inconclusive and A549 viability inconclusive.
NNc1nc(-c2ccccc2)cc(-c2ccccc2)n1 was read as miR-21 reporter 6%, ClpP mod 0%, Nrf2 ARE act -1%, TCR activator 3%, Nrf2 block 9.2µM* and A549 viability -3%.
O=C(NCc1ccc(Cl)cc1)c1cccc(S(=O)(=O)N2CCCC2)c1 was read as ClpP mod 2%, Nrf2 ARE act -1%, TCR activator -6%, Nrf2 block -16% and A549 viability 5%.
Cc1cccc(C(=O)NCC(c2ccc3c(c2)OCO3)N2CCN(c3ccccc3F)CC2)c1 (configuration not stated) was read as miR-21 reporter 18%, ClpP mod -4%, Nrf2 ARE act 6% and A549 viability -3%.
For CCn1cc2c(n1)-c1c(oc(C(=O)Nc3cccc(C(F)(F)F)c3)c1C)CC2 the results were miR-21 reporter -2%, ClpP mod 35µM*, Nrf2 ARE act 1%, Nrf2 block 11% and A549 viability -2%.
Screening O=C(NC(=O)c1cccc(F)c1)Nc1ccc(-c2cc(C(F)(F)F)nn2-c2ccccc2)cc1 returned miR-21 reporter -1%, ClpP mod -10%, Nrf2 ARE act 0%, Nrf2 block -13% and A549 viability 5%.

High-throughput results (PubChem)
